# Assay results published in PubChem BioAssay (NCATS).
# Values joined by “and” are separate entries in the source; they are usually repeats but may differ in a detail not shown here. Equal values may be shown once. Results filed as inconclusive are left out. Values without a mark were called inactive. Active and inactive are the calls of the source. Calls come from the whole dose curve; as a rule, active = well fitted cell-killing curve with a large enough effect; inconclusive = small, poorly fitted or top-dose-only effect; inactive = flat fitted curve, though single readings scatter.
# How the values were obtained:
# [1] = Cellular viability qHTS for adrenocortical cancer (ACC) cell line SW-13 (AID 1963989); settings: SW-13 ACC cells viability, CellTiter-Glo, 48 h; activity (max response): hits give low values; note: nearly all actives have a fitted effect of over 65% in size;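 for activity (max response): cells grown in serum-free medium with ITS supplement; % is set by controls: 0 for no effect and ±100 for the full control effect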
# How it was run: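 IC50 and maximal-response values come from four-parameter logistic fits of titration data. SW-13 cells in serum-free medium received compounds (up to 46 uM final) for 48 h before CellTiter-Glo luminescence.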
# [2] = Cellular viability qHTS for adrenocortical cancer (ACC) cell line NCI-H295R (AID 1963990); note: nearly all actives have a fitted effect of over 60% in size
# How it was run: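 Adrenocortical carcinoma cells, suspended at 300 000 cells/mL in serum-free DMEM plus ITS, rested overnight before pin transfer of compound. After two days' incubation, ATP-dependent luminescence was recorded and curve-fitted.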
# Potency is the fitted concentration of half-maximal effect.
SMILES,activity (max response) [1],Potency [2],Potency [1]
NC(=O)c1cc[n+](CC2=C(C(=O)[O-])N3C(=O)[C@@H](NC(=O)Cc4cccs4)[C@H]3SC2)cc1,11.8%,inactive,–
Cc1ccsc1/C=C/C1=NCCCN1C,-3.84%,inactive,–
C/C(=C\C(=O)Nc1ccccc1C(=O)O)c1ccc2ccccc2c1,–,28.2 µM (active),12.6 µM (active)
CC(=O)SCC(CC(=O)c1ccc(C)cc1)C(=O)O (stereo not given),11.5%,inactive,–
O=C(CCCCCCCCC#CI)Oc1ccccc1,-0.224%,13 µM (active),–
COc1cc(=C2C=c3ccccc3=N2)[nH]/c1=C/c1[nH]c(C)cc1C,–,7.94 µM (active),28.2 µM (active)
CC(C)Cc1ccc(C(C)C(=O)OCc2ccccn2)cc1 (stereo not given),14%,inactive,–
COc1ccc(-c2oc3c(CC=C(C)C)c(OC4O[C@H](CO)[C@@H](O)[C@H](O)[C@H]4O)cc(O)c3c(=O)c2OC2O[C@@H](C)[C@H](O)[C@@H](O)[C@H]2O)cc1 (stereo not given in full),7.81%,inactive,–
CCC(=O)O[C@]1(C(=O)CO)CC[C@H]2[C@@H]3CCC4=CC(=O)CC[C@]4(C)[C@H]3CC[C@@]21C,7.43%,inactive,–
Cc1cc(Nc2cc(N)ncn2)c(=O)n2c1C(=O)NC21CCCCC1,0.221%,inactive,–
Brc1c(NC2=NCCN2)ccc2nccnc12,-5.06%,inactive,–
CO[C@]12C[C@@H](COC(=O)c3cncc(Br)c3)CN(C)[C@@H]1Cc1cn(C)c3cccc2c13,3.85%,inactive,–
COc1cc(O)c(C(=O)c2ccccc2)cc1S(=O)(=O)O,9.22%,inactive,–
Cc1ccc(O)cc1,11.5%,inactive,–
O=C(c1cc(O)c(O)c(O)c1)c1ccc(O)c(O)c1O,4.03%,inactive,–
O=C(CCNC(=O)c1ccc(OC(F)(F)F)cc1)N[C@@H]1CCCc2ccccc21,-26.4%,inactive,–
O=C(Nc1ccc2c(c1)CCN(Cc1ncn[nH]1)C2)c1ccccc1-c1ccc(C(F)(F)F)cc1,-15.2%,inactive,–
CCN(CC)CCOCCOC(=O)C1(c2ccccc2)CCCC1,-3.2%,inactive,–
O=C(O)c1ccc(O)c2ncccc12,-6.62%,inactive,–
COc1ccc(CCN(C)CCCC(C#N)(c2ccc(OC)c(OC)c2)C(C)C)cc1OC (stereo not given),-2.85% and -16.8%,inactive,–
N=C1S/C(=C\c2ccc(-c3ccc4c(c3)C(=O)NC4=O)o2)C(=O)N1c1ccc(Br)cc1,2.9%,inactive,–
C#CC1(O)CC[C@H]2[C@@H]3CCC4=CCCC[C@@H]4[C@H]3CC[C@@]21C (stereo not given in full),6.47%,inactive,–
Nc1ccc2cc3ccc(N)cc3nc2c1,–,2.59 µM (active),6.51 µM (active)
Cc1cc(Nc2cc(N3CCN(C)CC3)nc(/C=C/c3ccccc3)n2)n[nH]1,–,10 µM (active),25.1 µM (active)
N#C/C(=C1\SCC(c2ccccc2Cl)S1)n1ccnc1 (stereo not given),-13.5%,inactive,–

SMILES,activity (max response) [1],Potency [2],Potency [1]
C[C@]12CC[C@@H]3c4ccc(O)cc4CC[C@H]3[C@@H]1CCC2=O,-14.1%,inactive,–
CCN(CC)CCOC(=O)C(c1ccccc1)c1ccccc1,0.334%,inactive,–
COc1ccc(-n2cnc3cc(C(=O)N4CCCCC4)ccc32)cc1,-10.1%,inactive,–
Cc1c(CN2CCN(C(=O)[C@H](C)O)CC2)sc2c(N3CCOCC3)nc(-c3cnc(N)nc3)nc12,–,0.398 µM (active),0.631 µM (active)
CCn1nc(C(=O)O)c(=O)c2cc3c(cc21)OCO3,1.15%,inactive,–
O=C(Nc1cccnc1)c1cc(-c2ccnc(F)c2)ccc1OCc1ccccc1,13.4%,inactive,–
c1ccc(CCNc2nc(-c3ccccc3)cs2)cc1,-5.01%,inactive,–
Cc1cc(C)c(/C=C2\C(=O)Nc3ccccc32)[nH]1,5.7% and 12.2%,inactive,–
CC(=O)OCC(=O)[C@@]1(O)CC[C@H]2[C@@H]3CCC4=CC(=O)C=C[C@]4(C)[C@@]3(F)[C@@H](O)C[C@@]21C,2.62%,inactive,–
CCC(C(=O)OCCN1CCOC(c2ccccc2)C1C)c1ccccc1 (stereo not given),3.6%,inactive,–
CN1CCC(N(Cc2cccs2)c2ccccc2)CC1,6.02%,inactive,–
CCC[C@H](NC(=O)[C@@H]1[C@H]2CCC[C@H]2CN1C(=O)[C@@H](NC(=O)[C@@H](NC(=O)c1cnccn1)C1CCCCC1)C(C)(C)C)C(=O)C(=O)NC1CC1,-27.4%,inactive,–
[O-][n+]1ccccc1SSc1cccc[n+]1[O-],–,0.0893 µM (active),1.59 µM (active)
CC(=O)[C@@]1(O)CC[C@H]2[C@@H]3CCC4=CC(=O)CC[C@]4(C)[C@H]3CC[C@@]21C,-6.65%,inactive,–
CC(=O)Nc1ccc(C(=O)NC(C)(C)C)cc1,-16.7%,inactive,–
CCc1oc2ccccc2c1C(=O)c1cc(Br)c(O)c(Br)c1,–,7.31 µM (active),7.31 µM (active)
O=C(O)CCCCN(CCc1ccccc1OCc1ccc(CCc2ccccc2)cc1)Cc1ccc(C(=O)O)cc1,9.06%,inactive,–
C[C@H](Nc1nc(N[C@H](C)C(F)(F)F)nc(-c2cccc(Cl)n2)n1)C(F)(F)F,-11.6%,inactive,–
COc1ccnc2c1CCCCC2S(=O)c1nc2ccccc2[nH]1 (stereo not given),4.45%,inactive,–
O=C1Cc2cc(C(=O)NC3C[C@H]4CC[C@@H](C3)N4S(=O)(=O)CC3CCN(CCCC(F)(F)F)CC3)c(Cl)cc2N1 (stereo not given in full),-5.12%,inactive,–
Cc1ccc(-c2nn(C(C)(C)CNC(=O)c3ccncc3)c3ncnc(N)c23)cc1,–,8.91 µM (active),8.91 µM (active)
CC(=O)Oc1ccc(C(c2ccc(OC(C)=O)cc2)c2ccccn2)cc1,-17.9%,inactive,–
CO/N=C1\CN(c2nc3c(cc2F)c(=O)c(C(=O)O)cn3C2CC2)CC1CN (stereo not given),-3.25%,inactive,–
CNCCc1ccccn1,13.5%,inactive,–
COc1cc(-c2cn(C)c(=O)c3cnccc23)c(OC)cc1CN(C)C,19.4%,inactive,–
